G9a inh = inhibitors of human histone lysine methyltransferase G9a. Q96KQ7. hit rate 8.8% among 350,000. Potency, µM (doses to about 102 µM), hits mostly inhibitors. G9a H3K9 monomethylation, AlphaScreen, 2 h. AID 504332; note: nearly all actives have a fitted effect of over 75% in size
Target sequence (Q96KQ7 913-1193 limits assumed): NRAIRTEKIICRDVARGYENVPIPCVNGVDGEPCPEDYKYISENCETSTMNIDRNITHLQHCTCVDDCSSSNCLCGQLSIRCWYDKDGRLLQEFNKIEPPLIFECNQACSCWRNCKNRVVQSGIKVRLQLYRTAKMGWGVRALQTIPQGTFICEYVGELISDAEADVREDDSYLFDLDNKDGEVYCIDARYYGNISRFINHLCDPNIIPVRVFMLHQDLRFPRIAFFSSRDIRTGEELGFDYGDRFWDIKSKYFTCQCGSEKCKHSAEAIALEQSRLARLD
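Compounds were preincubated with 20 nM G9a for 15 min, after which biotinylated H3K9 peptide (500 nM) and SAM (20 uM) started a 2 h room-temperature reaction. Monomethylated product was quantified by antibody-based AlphaScreen chemiluminescence.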
Sfp PPTase inh = Sfp phosphopantetheinyl transferase inhibition; AID 1490; Biochemical Sfp PPTase activity, qHTS; hit rate 3.5% among 310,000; Q9F4F7; Potency, µM, actives largely listed as inhibitors;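 note: the enzyme is Sfp with the accession as filed and its product quenches rhodamine fluorescence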
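Step 1, compound plus 15 nM Sfp-PPTase, 15 min, room temperature. Step 2, add rhodamine-CoA (5 uM) and BHQ-2-YbbR (12.5 uM). Step 3, read 525/598 nm fluorescence at 0 and 30 min.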
JMJD2A Tudor = blocks the human JMJD2A Tudor domain; Potency, µM (doses to about 114 µM), usual class: inhibitors; hit rate 4.4% among 390,000; AlphaScreen JMJD2A-Tudor / H3K4me3 peptide binding; note: nearly all actives have a fitted effect of over 50% in size
BAZ2B inh = blocks human BAZ2B. AID 504333. hit rate 4.4% among 360,000. AlphaScreen BAZ2B-H3K14Ac peptide displacement. Potency, µM (highest dose often 114 µM), hits mostly inhibitors. Q9UIF8; note: nearly all actives have a fitted effect of over 60% in size
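AlphaScreen luminescence quantifies BAZ2B engagement of H3K14Ac peptide; the protein and biotinylated peptide are both at 50 nM final, buffer PBS pH 7.4 with 0.01% Tween-20, all steps at room temperature.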
HP1b binding inh = HP1-beta chromodomain-methylated histone interaction inhibition. Potency, µM (doses to about 114 µM), hits mostly inhibitors. P83916. hit rate 0.56% among 390,000. AlphaScreen HP1-beta / biotin-H3K9me3 peptide binding; note: nearly all actives have a fitted effect of over 70% in size
Target sequence (P83916 whole entry, looked up): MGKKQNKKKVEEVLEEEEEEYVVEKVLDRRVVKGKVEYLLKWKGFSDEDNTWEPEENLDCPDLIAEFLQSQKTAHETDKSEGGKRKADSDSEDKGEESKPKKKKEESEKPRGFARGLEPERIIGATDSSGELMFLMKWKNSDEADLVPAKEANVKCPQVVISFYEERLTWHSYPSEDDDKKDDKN
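HP1-beta protein (50 nM final) preincubated 30 min at room temperature with biotinylated H3(1-18)K9me3 peptide (50 nM) in PBS pH 7.4, 0.01% Tween-20, then compound added for 30 min. AlphaScreen streptavidin donor/nickel chelate acceptor beads (10 ug/mL final), 30 min dark, luminescence read.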
12-LOX inh = blocks human arachidonate 12S-lipoxygenase; purified 12hLO, xylenol orange hydroperoxide absorbance; Potency, µM (series often up to 108 µM), actives largely listed as inhibitors; P18054; hit rate 1.1% among 580,000; AID 1671190
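Purified human 12hLO (150 nM final) in 25 mM Hepes, 0.01% Triton X-100, pH 7.0 was preincubated 15 min at room temperature with compound. Then 40 uM arachidonic acid was added, 30 min. Hydroperoxide was read by Fe-XO absorbance ratio 573/405 nm.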
Large screens that a line does not name were inactive; ! = a repeat was not active. Hits are enriched below; roughly 8.7% of the tested compounds scored in any of these assays. Calls come from the whole dose curve; as a rule, active = well fitted curve in the direction sought with a large enough effect; inconclusive = small, poorly fitted or top-dose-only effect, or another doubt; inactive = no such curve, though single readings can be large; an effect the other way counts as inactive or inconclusive.

N#C/C(C(N)=O)=c1/ccc2c(c1)N1C3=C(CCCC3)CC3CCCCC31N=2 (stereo unspecified)	G9a inh 4µM, Sfp PPTase inh inconclusive, JMJD2A Tudor 6.3µM, BAZ2B inh 3.5µM, HP1b binding inh 10µM
CCc1nnc(SCc2ccc(F)cc2Cl)c2cc3sc(C)cc3n12	JMJD2A Tudor 89µM (no result: Sfp PPTase inh)
O=C(/C=C/c1ccc([N+](=O)[O-])cc1)Nc1ncc([N+](=O)[O-])s1	G9a inh 50µM, Sfp PPTase inh 40µM, BAZ2B inh 35µM
Cc1cc2c(cc1S(=O)(=O)N(C)C1CCCCC1)OCC(=O)N2	none
CN(C)CCCC1(c2ccc(F)cc2)OCc2cc(C#N)ccc21 (stereo unspecified)	G9a inh 71µM!
CCOc1ccc(/C=C2\SC(=S)N(N3C(=O)C4CC4C3=O)C2=O)cc1 (stereo unspecified)	G9a inh 40µM, JMJD2A Tudor inconclusive
Cc1cc(C)c(OCCCNCc2ccccc2)c(Br)c1	G9a inh 13µM, JMJD2A Tudor 25µM, BAZ2B inh 50µM, HP1b binding inh inconclusive, 12-LOX inh inconclusive
COc1ccc(OCC(=O)c2c(O)c3ccccc3oc2=O)cc1	G9a inh 3.2µM, Sfp PPTase inh 20µM, JMJD2A Tudor 20µM, BAZ2B inh inconclusive, HP1b binding inh 18µM, 12-LOX inh inconclusive
COc1ccc2cc(CN(C)C(=O)CNC(=O)c3ccccc3Cl)ccc2c1	none (no result: G9a inh, Sfp PPTase inh, JMJD2A Tudor, BAZ2B inh, HP1b binding inh)
O=C(CSc1n[nH]c(-c2ccccc2)n1)Nc1ccccc1C(F)(F)F	none (no result: G9a inh, Sfp PPTase inh, JMJD2A Tudor, BAZ2B inh, HP1b binding inh)
CN(C)S(=O)(=O)c1cc(NC(=O)c2cc(=O)c3ccccc3o2)ccc1Cl	G9a inh inconclusive, Sfp PPTase inh 31.6µM
CCCCC(=O)Nc1ccc(NCc2ccc(C)s2)cc1	G9a inh 50.1µM, JMJD2A Tudor inconclusive
O=C(Nc1cccn2nc(C3CCC3)nc12)c1ccc(F)cc1F	none (no result: G9a inh, Sfp PPTase inh, JMJD2A Tudor, BAZ2B inh, HP1b binding inh)
OC(C#CCCN1CCCCC1)(c1ccccc1)c1ccccc1	12-LOX inh inconclusive (no result: G9a inh)
C/C(CC(=O)Nc1ccc(N(C)C)cc1)=N\NC(=O)c1cnccn1	G9a inh inconclusive, Sfp PPTase inh 56µM, JMJD2A Tudor 79µM
COCCn1c(SCC(=O)OCc2ccccc2)nc2c1c(=O)[nH]c(=O)n2C	G9a inh 32µM
Cc1cc(-c2ccccc2)nc(N/N=C/c2ccc(O)cc2)n1	none (no result: Sfp PPTase inh)
CN(C)C/C(Cl)=C(\Cl)c1ccccc1	G9a inh 14.1µM, 12-LOX inh inconclusive
O=C1CCC2(C(=O)NCc3ccccc3)SCCN12 (stereo unspecified)	none (no result: G9a inh, Sfp PPTase inh, JMJD2A Tudor, BAZ2B inh, HP1b binding inh)
CC(c1ccccc1)N1C(=O)CC(Sc2ncccc2C(=O)O)C1=O (stereo unspecified)	G9a inh 22µM
Cc1ccccc1OCCOCCN1CCCCCC1	G9a inh 40µM, JMJD2A Tudor inconclusive, BAZ2B inh inconclusive, HP1b binding inh inconclusive
CNCc1cccc(C(F)(F)F)c1	none (no result: G9a inh, Sfp PPTase inh, JMJD2A Tudor, BAZ2B inh, HP1b binding inh)
COc1ccc(C(=O)NC(=S)NNC(=O)c2c(-c3ccccc3)noc2C)cc1OC	G9a inh 32µM, 12-LOX inh inconclusive
O=C(NCCOc1ccccc1-c1ccccc1)c1ccco1	none
CC(C)CCn1c(=O)c2ccccc2n2c(CCl)nnc12	none
Cc1onc(-c2c(F)cccc2Cl)c1C(=O)NC(=S)Nc1c(C)n(C)n(-c2ccccc2)c1=O	G9a inh 32µM, BAZ2B inh inconclusive
CCOC(=O)CS(=O)(=O)c1nc(-c2ccc(F)cc2)cc(C(F)(F)F)n1	G9a inh inconclusive
Cc1cnc(C(=O)N2CCCN(C(=O)C3CC3)C(c3ccccc3)CC(=O)NCC2)cn1 (stereo unspecified)	none (no result: G9a inh, Sfp PPTase inh, JMJD2A Tudor, BAZ2B inh, HP1b binding inh)
COC(=O)c1ccc(OC(=O)c2ccc(OC)c(Br)c2)cc1	none (no result: G9a inh, Sfp PPTase inh, JMJD2A Tudor, BAZ2B inh, HP1b binding inh)
CCCOc1ccccc1/C=C(\C#N)C(=O)Nc1cccc(C)n1	G9a inh 20µM
COC(CNc1nc2c(c(=O)n(C)c(=O)n2C)n1Cc1ccc(F)cc1)OC	none (no result: G9a inh, Sfp PPTase inh, JMJD2A Tudor, BAZ2B inh, HP1b binding inh)
CCN1CCN(C(=O)C2CCCCC(=O)N2)CC1 (stereo unspecified)	none (no result: G9a inh, Sfp PPTase inh, JMJD2A Tudor, BAZ2B inh, HP1b binding inh)
CCCN(CCC)CC(C)(C)NS(=O)(=O)c1ccc(Cl)cc1	G9a inh inconclusive, JMJD2A Tudor 2.51µM, BAZ2B inh inconclusive, HP1b binding inh inconclusive, 12-LOX inh inconclusive
